MPTP inh: permeability transition pore inhibition | isolated mouse mitochondria, Ca2+ swelling absorbance, 30 min | inhibition, % at 10 µM | 1.4% of 360,000 active;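 active = inhibition of 50% or more, scaled per plate between neutral and stimulator controls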;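 note: 0% = DMSO wells given calcium and 100% = 1 mM EGTA wells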
SKKanGAS inh: blocks kanamycin growth of S. pyogenes SKKanGAS strain; BacTiter-Glo, 6 h; inhibition, % at 7.5 µM; 1.3% of 300,000 active;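 active = mean replicate score, as percent of positive control median, at least 50; inconclusive = mean below 50 but one replicate at or above 50; inactive = mean and every replicate below 50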;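 note: strain carries kanamycin resistance gene driven by streptokinase promoter and grows in 40 µg/ml kanamycin; loss of luminescence reflects streptokinase promoter inhibition or plain growth inhibition; 0% = median of DMSO wells and 100% = positive control at its reference dose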
Calb FLC: affects C. albicans growth with fluconazole | C. albicans CaCi-2 (fluconazole-resistant clinical isolate) + fluconazole, Alamar Blue growth, 48 h | 0.57% of 300,000 active | growth inhibition, % (no concentration beside the values);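 active = growth inhibition above about 58% in most replicates, limit read from the data, passing the limit was not always enough; inconclusive = exactly half the replicates above a set limit; inactive = most replicates below a set limit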;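 note: all wells also contain fluconazole at 8 µg/ml as a sub-toxic cotreatment; 0% = median of DMSO wells and 100% = median of geldanamycin control wells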
CSC inhib: cancer stem cell inhibition | 1.1% of 300,000 active | inhibition, % at 7.5 µM | cancer stem cell-like cells viability, luminescence | AID 2717; in the data active = inhibition above about 75%; inconclusive = no clear call, values can overlap the other calls; tested in HMLE shEcad cells
Mdm2-MdmX inh: human Mdm2/MdmX binding inhibition; AID 485346; 3% of 330,000 active; inhibition, % at 8 µM; O15151+Q00987; SaOS-2 split-luciferase Mdm2/MdmX complementation, luminescence;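 active = inhibition of at least 50% at 8 µM in the primary screen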
Beta cell apopt: beta cell apoptosis inhibition | INS-1E cytokine-induced death, ATP luminescence, 48 h; percent of positive-control rescue, neutral wells zero | protection from apoptosis, % (no concentration beside the values) | AID 435005 | 0.8% of 300,000 active;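 active = Every replicate reaches about 75%, or at least half do and their mean reaches it too, limit read from the data; inconclusive = At least half of replicates reach the limit but their mean does not; inactive = Under half of replicates reach the limit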;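 note: 0% = cytokine-treated negative control wells and 100% = positive control rescue; higher means more ATP so stronger rescue from cytokine killing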
Mdm2 MdmX conf: confirmation of human Mdm2/MdmX interaction inhibitors; shares compounds with Mdm2-MdmX inh; Mdm2-MdmX binding, luminescent assay; inhibition, % at 8 µM; 55% of 10,000 active; AID 489028; in the data active = inhibition above about 40%
Full FLuc ctr: full-length luciferase inhibition in Mdm2/MdmX counter-screen | shares compounds with Mdm2-MdmX inh | SaOS-2 full-length luciferase counterscreen, luminescence | inhibition, % at 8 µM | 77% of 6,200 active | AID 504607;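 active = mean inhibition at 8 µM reaching about 37%, which flags the compound as non-specific, limit read from the data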;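 note: p53-null SaOS-2 cells with luciferase driven by a doxycycline-inducible promoter; compound on cells about two nights before reading with doxycycline added after day one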
* = called active by the depositor; ? = inconclusive; nt = not tested or not shown; + = active, no number. Hits are enriched below; roughly 5.4% of the tested compounds scored in any of these assays.

SMILES	MPTP inh	SKKanGAS inh	Calb FLC	CSC inhib	Mdm2-MdmX inh	Beta cell apopt	Mdm2 MdmX conf	others
CC(=O)Nc1ccc(-c2cc(NC(C)=O)n(-c3ccccc3)n2)cc1	0	0	5	1	17	3	nt
CCc1ccc(/C=N/NC(=O)c2cc(C3CC3)nc3ccc(Br)cc23)s1	0	27	-1	-9	63*	32	55*	Full FLuc ctr=54*
Cc1sc2nc(CSC(C)C(=O)N(C)CC(=O)Nc3ccccc3C(F)(F)F)[nH]c(=O)c2c1C (configuration not stated)	7	5	4	-7	51*	-6	27
CN(c1cnn(-c2ccccc2)c(=O)c1Cl)n1cccc1	0	3	14	-7	-9	-9	nt
O=S(=O)(Nc1ccc(F)cc1Cl)c1ccc(-c2cnc(C3CC3)o2)cc1	10	9	-2	nt	56*	nt	61*	Full FLuc ctr=66*
Cc1cccc(S(=O)Cc2ccc(C(=O)N3CCN(C(=O)c4ccco4)CC3)o2)c1 (configuration not stated)	0	16	21	-8	13	0	nt
CSc1nc2ccc(NC(=O)c3cc4ccccc4o3)cc2s1	10	-20	4	11	-201	-1	nt
COc1ccc(C(=O)C(CCCCC(CN(C)C)C(=O)c2ccc(OC)cc2)CN(C)C)cc1 (configuration not stated)	5	-7	?	1	86*	1	59*	Full FLuc ctr=31
O=C(c1cccs1)N1N=C(c2ccc(O)cc2)CC1c1ccccc1 (configuration not stated)	11	11	-6	1	-4	2	nt
CC(=O)C(C(C)=O)c1c(Cl)c(O)c(O)c2c(C(=O)c3ccccc3)coc12	3	-2	?	71	60*	128*	34
N#C/C(=C/c1ccccc1)c1nn(CCO)c(N)c1C#N	1	5	2	-6	17	-3	nt
CCCCn1c(=O)[nH]c(=O)c2c1nc(-c1ccc(CC)c([N+](=O)[O-])c1)n2C	nt	-2	2	-14	5	-1	nt
CN1CCN(c2ncnc3c2cnn3-c2ccc(Cl)cc2)CC1	0	1	-12	39	51*	0	60*	Full FLuc ctr=+
CCOc1ccc(-c2ccc(SCC(=O)Nc3nnc(C)s3)nn2)cc1	1	-46	11	-3	-32	0	nt
COc1ccc(C2c3ccc4ccccc4c3Oc3ncn(CCCO)c(=N)c32)cc1OC (configuration not stated)	-4	-10	51	49	78*	7	71*	Full FLuc ctr=48*
COc1cc(OC)cc(-c2c(C#Cc3ccsc3)c3cc(-c4ccc(OC)c(OC)c4)ccc3n2C)c1	0	nt	nt	nt	16	-3	nt
CN1CN=C(NS(=O)(=O)c2ccc([N+](=O)[O-])cc2)NC1	0	3	-3	1	20	-3	nt
CCc1nnc(NC(=O)C(NS(=O)(=O)c2ccc3c(c2)OCCO3)C(C)C)s1 (configuration not stated)	1	-3	-1	-10	-9	-3	nt
COc1cccc(C2=CC(c3ccc(OC)c(OC)c3)NC(=S)N2)c1 (configuration not stated)	nt	5	3	-4	-2	0	nt
Cc1ncc(CO)c2cc(C(=O)Nc3cccc(F)c3)c(=Nc3cccc(C(N)=O)c3)oc12	1	21	-1	3	23	13	nt
COc1ccc(C(C)(C)C)cc1NC(=O)c1[nH]c(C)c(C(C)=O)c1C	-1	0	25	23	54*	9	12
O=C(NNC1=C(C(=O)C(F)(F)F)CCC1)c1ccccc1O	0	87*	?	nt	50	16	39
CCc1ccc(-c2nc(CN3CCC(C(=O)NCCN(CC)c4ccccc4)CC3)c(C)o2)cc1	3	12	?	16	78*	18	80*	Full FLuc ctr=59*
O=S(=O)(c1ccccc1)c1ncc(C(F)(F)F)cc1Cl	-1	-5	-5	nt	61*	nt	32
Cc1ccc(N(CCC(=O)Nc2nnc(C3CC3)s2)S(=O)(=O)c2ccccc2)cc1	nt	-3	21	-11	8	-15	nt
SMILES	MPTP inh	SKKanGAS inh	Calb FLC	CSC inhib	Mdm2-MdmX inh	Beta cell apopt	Mdm2 MdmX conf	others
Cc1ccsc1/C=C1/C(=O)NN(c2ccccc2)C1=O	1	1	-64	9	13	3	nt
COc1ccc(NC(=S)N(CCCN2CCCC2)Cc2cccn2Cc2ccc(Cl)cc2)cc1Cl	3	10	-10	42	85*	57	57*	Full FLuc ctr=54*
CN(c1ccc(C(=O)Nc2ccc(Cl)cn2)cc1)S(=O)(=O)c1ccccc1	-2	-7	46	10	26	-1	nt
COc1ccc(-c2cc(=O)oc3c(C)c(O)ccc23)cc1	0	6	-2	19	65*	-8	81*	Full FLuc ctr=53*
CCCCn1c(N)c(N(Cc2ccccc2OC)C(=O)c2sccc2C)c(=O)[nH]c1=O	2	1	6	2	2	-6	nt
C/C(=N\NC(=O)COc1ccc(C)cc1Br)c1cc([N+](=O)[O-])cs1	1	12	-5	-4	11	14	nt
COc1ccc(-c2c([C@H]3[C@H]4C=CC[C@@H](C)[C@@H]4C(=O)N3Cc3ccccc3)ccc3ccccc23)cc1OC	2	22	-6	45	71*	33	20
CNC(=O)CSc1ncnc2c1cnn2-c1ccccc1	-2	0	-25	-3	-59	3	nt
Cc1ccc2nc(NC(=O)CSc3nc(=O)n(CCN(C)C)c4c3CCCC4)sc2c1	0	3	5	-2	65*	-4	49*	Full FLuc ctr=71*
c1ccc(C2=Nn3c(nnc3-c3cc(-c4ccccc4)n[nH]3)SC2)cc1	-2	24	-1	20	79*	nt	21
Cc1ccc(OCC(=O)Nc2ccc(O)c(-c3nc4ccccc4o3)c2)cc1	0	18	-3	-8	92*	7	47*	Full FLuc ctr=108*
O=C(N/N=C/c1ccc(C(F)(F)F)cc1)c1ccc(O)cc1	-1	11	-12	nt	-3	20	nt
Cc1ccc(S(=O)(=O)N2CCC(C(=O)Nc3nnc(C4CCCC4)s3)CC2)cc1	2	0	-5	-16	18	-4	nt
CC(=O)Nc1ccc(NS(=O)(=O)c2cc(-c3n[nH]c(=O)c4ccccc34)ccc2C)cc1	2	27	-1	10	14	-3	nt
N/C(=N\OC(=O)c1cc(Br)ccc1Cl)c1ccccn1	-1	3	?	-7	-103	nt	nt
COc1ccc(C2=Nn3c(nnc3-c3ccccn3)SC2)cc1OC	1	-6	-3	-17	35	3	nt
COc1ccc(C2=Nn3c(nnc3-c3ccccc3F)SC2)cc1OCC1CC1	1	nt	nt	57	84*	18	62*	Full FLuc ctr=37*
COCCNC(=S)NNC(=O)c1cccs1	-1	-11	5	13	-7	-3	nt
C[C@@H]1CC=C[C@@H]2[C@H]1C(=O)N(Cc1ccccc1)[C@H]2c1cccc(Br)c1	-1	nt	nt	nt	65*	nt	11
O=C(NC1CCc2ccccc21)C1CCN(S(=O)(=O)c2ccc(-n3cnnn3)cc2)CC1 (configuration not stated)	0	-1	1	2	17	0	nt
CC(=O)Nc1cccc(C(=O)/C=C/c2ccc(Br)cc2)c1	-8	2	-12	127*	97*	0	74*	Full FLuc ctr=53*
CCc1ccc(-n2c(SCC(=O)c3ccc4c(c3)NC(=O)CO4)nc3ccccc3c2=O)cc1	-2	-5	4	22	64*	42	-4
